Our source for the growth values is PubChem BioAssay (NCI).

Compounds without any hit were thinned out: in the full panel of roughly 83,000, 20% have a hit.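 Step 1: grow cells in 96-well plates. Step 2: add test compound at a single concentration. Step 3: incubate 48 h. Step 4: record percent growth.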 Values without a mark were called inactive. Calls of active or inactive are those of the source.

The subject of this assay is LOX IMVI melanoma. The assay is described as follows: NCI-60 one-dose screen, 48 h (100 = growth as untreated, 0 = no growth, -100 = all killed). Conditions: 10 µM unless noted. How it is done:
Growth inhibition of the LOX IMVI human tumor cell line is measured as a screen for anti-cancer activity. Cells are grown in 96 well plates and exposed to the test compound for 48 hours. Compounds are tested at a single concentration, which is 10^-5 M for most compounds. The reported endpoint is percent growth (GI% or GIPRCNT), where numbers from 0 - 100% represent growth inhibition, and numbers from -100% - 0 represent cell death. For example, a value of 40 represents 60% growth inhibition. A value of 0 means no net growth occurred over the course of the experiment. A value of -40 indicates 40% of cells at the beginning of the experiment died by the end of the experiment. A value of -100 means all cells are dead at the end of the experiment.
NCI-60 Human Tumor Cell Lines Screen was performed using the standard one-dose NCI protocol, which is described in more detail at https://dtp.cancer.gov/discovery_development/nci-60/default.htm.
Compounds with GIPRCNT values below 10 were considered active. Activity score was based on GIPRCNT using the following formula: […]
Score is 0 for GIPRCNT values of 100 or above, 50 for GIPRCNT values of 0, and 100 for GIPRCNT values of -100.
As for `COc1ncc(-c2ccc3nc(N)n(-c4ccccc4C(F)(F)F)c(=O)c3c2)cc1S(=O)(=O)Nc1ccc(F)cc1F`, the growth is -52.2% (active).
Then `Cc1ccc(S(=O)(=O)Oc2ccc([N+](=O)[O-])cc2[N+](=O)[O-])cc1`, with 10.1%; and `CCCCNC(=O)NS(=O)(=O)Cc1ccccc1`, with 107%; and `Clc1ccc2nc(-c3ccc(-c4ccc(/C=N/NC5=NCCN5)cc4)s3)cn2c1`, with 97.9%.
Then `Nc1cc(Cl)cc2cccnc12`, with 88.1%; and `CCOC(=O)c1c[nH]n2c(=S)ncnc12`, with 96.4%; and `C=C(CC(=O)OC)C(C)=O`, with 110%.
Next, `CC1(C)CC[C@]2(C(N)=O)CC[C@]3(C)C(=CC[C@@H]4[C@@]5(C)C/C(=C/c6cccnc6)C(=O)C(C)(C)[C@@H]5CC[C@]43C)[C@@H]2C1`: -74.1% [100 µM] (active); `CC1(C(=O)O)CCC(N)(C(=O)O)C1(C)C` (stereo not given): 109%.
Take `CCC(Br)(CC)C(=O)c1ccc(OCC(=O)O)c(Cl)c1Cl`: the growth is 96.9%.
Consider `COc1ncc(-c2ccc3nccc(C#CCCCCC(=O)NO)c3c2)cc1NS(=O)(=O)c1ccc(F)cc1F`, for which the growth was -69.4% (active).
Then `Nc1nc(Nc2ccccc2)c2ncn(Cc3cc4c(cc3Br)OCO4)c2n1`, with 12.9%; and `C/C=C/C1OC23CCCCC2C(C#N)(C(=N)O3)C1(C#N)C#N` (stereo not given), with 81.9%.
Then `CC(C)=CCC[C@](C)(O)[C@H]1CC[C@]2(C)[C@@H]1CC[C@@H]1[C@@]3(C)CC/C(=N/O)C(C)(C)[C@@H]3CC[C@]12C`, with -9.59% [100 µM] (active); and `COc1ccc(C(C(=O)O)c2ccc(OC)cc2)cc1`, with 106%; and `COc1cc(C)cc2oc3oc(=O)c(-c4nc5ccccc5s4)cc3c(=O)c12`, with 94.1%.
As for `O=C(CCN1CCCCC1)c1ccc(Cl)cc1`, the growth was 91.3%.
Next, `O=C(N/N=C\c1cc(Cl)ccc1O)N/N=C/c1cc(Cl)ccc1O`: 42.6%.
Then `CC(C)C1=NOC(=O)C1=Cc1cn(-c2ccccc2)nc1-c1ccccc1`, with 18%; and `CCN=Cc1c(O)c(O)c(C(C)C)c2cc(C)c(-c3c(C)cc4c(C(C)C)c(O)c(O)c(C=NCC)c4c3O)c(O)c12`, with 39.1%.
Turning to `O=C1CN(Cc2ccc(C(=O)NO)cc2)C(=O)[C@@H](Cc2ccccc2)N1`, the growth was 111%.
Then `O=C(COc1cccc(/C=C2\Oc3ccccc3C2=O)c1)c1ccc([N+](=O)[O-])cc1`, with 88.6%; and `C=C(C)[C@@H]1CC[C@]2(C(=O)NCCNCCNCCN)CC[C@]3(C)[C@H](CC[C@@H]4[C@@]5(C)CC[C@H](O)C(C)(C)[C@@H]5CC[C@]43C)[C@@H]12`, with -41% [100 µM] (active).
Regarding `O=C(N=c1n(-c2ccccc2)nc2n1CCN2C1=NCCN1)c1ccc(Cl)cc1`, the growth was 61.2%.
Then `CC(C)C1=NOC(=O)C1=Cc1cn(-c2ccccc2)nc1-c1ccc(Br)cc1`, with 26.4%.
Next, `Cn1cc(-c2nnc(-c3cn(C)c4ncccc34)o2)c2ccccc21`: 48.6%; `CCCCN(CC)CC(CC)Nc1cc(OC)cc2cccnc12` (stereo not given): 114%; `Cc1nn(-c2ccccc2)c(N2CCOCC2)c1-c1nc2ccc([N+](=O)[O-])cc2[nH]1`: 92.1%.
Then `FC(F)(F)c1ccc2c(c1)Sc1ccccc1N2`, with 104%; and `CC(C)c1ccc(/C=N/N=C(N)N)cc1`, with 83.6%.
Consider `O=C(Oc1ccc(Cl)cc1[N+](=O)[O-])Oc1ccc(Cl)cc1[N+](=O)[O-]`, for which the growth is 111%.
Turning to `O=C(Nc1cc(F)cc2cccnc12)c1cnc(N2CCNCC2)cn1`, the growth was 65.8%.
Next, `O=C(Nc1cccnc1)c1ccc2ccc3ccc(C(=O)Nc4cccnc4)nc3c2n1`: 14%.
Next, `O=c1[nH]c2cc(Cl)c(Cl)cc2n2cc3ncccc3c12`: 81.6%.
Then `C=C(C)[C@@H]1CC[C@]2(COC(=O)c3ccccc3C(=O)O)CC[C@]3(C)[C@H](CC[C@@H]4[C@@]5(C)CC[C@H](OC(=O)c6ccccc6C(=O)O)C(C)(C)[C@@H]5CC[C@]43C)[C@@H]12`, with 11.2% [100 µM]; and `CCOC(=O)C(C(C)=O)c1nc2sc3cc(Cl)c(Cl)cc3n2c(=O)c1C#N` (stereo not given), with 98.1%.
As for `O=C(N/N=C/c1c(Cl)cccc1Cl)c1cccc(Nc2ccnc(C(F)(F)F)c2)c1`, the growth is 83.7%.
For `CCCCN(CCCC)CC(O)c1ccc(OCc2ccccc2)c2ccccc12` (stereo not given), the growth is 60.8%.
Next, `CCCCCN(CCCCC)CCCCCCCCN1CCCc2ccccc21`: 61.4%.
Then `CC1(C)CC[C@]2(C(N)=O)CC[C@]3(C)C(=CC[C@@H]4[C@@]5(C)C/C(=C/c6ccncc6)C(=O)C(C)(C)[C@@H]5CC[C@]43C)[C@@H]2C1`, with -51.4% [100 µM] (active).
